Read-out in assay [1]: Interleukin-8 (IL8), CXCL8 (gene 3576)
As to the kind of experiment: BSK_3C_IL8: BioMAP Diversity Plus: 3C Assay for Interleukin-8 (IL8) Biomarker Activity (AID 2283020). The conditions noted are these: primary human endothelial cells (HUVEC); actives raise or lower the signal. The gist of the method:
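Primary human umbilical vein endothelial cells (3C system) were exposed to test chemical for 24 h, then IL-8 was quantified by ELISA. Responses were fitted bidirectionally against DMSO vehicle as baseline.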

Read-out in assay [2]: Monokine induced gamma interferon (MIG), CXCL9 (gene 4283)
In words: BSK_3C_MIG: BioMAP Diversity Plus: 3C Assay for Monokine induced gamma interferon (MIG) Biomarker Activity (AID 2283021). The conditions noted are these: primary human endothelial cells (HUVEC); actives raise or lower the signal. The essentials: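 Primary human umbilical vein endothelial cells in the 3C system were exposed to chemical for 24 h, after which MIG was quantified by ELISA. Activity was fitted bidirectionally against DMSO as negative control and baseline.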

Assay [3] can be described thus: BSK_3C_SRB: Viability Assessment in the BioMAP Diversity Plus: 3C Assay (AID 2283023).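 Also: fitted both ways against DMSO so a hit may be signal rise or drop.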 The note with it: primary human endothelial cells (HUVEC). The essentials:
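Primary human umbilical vein endothelial cells in the 3C system were read 24 h after compound dosing. Total protein was stained with 0.1% sulforhodamine B after 10% TCA fixation and read at 560 nm, with bidirectional fitting against DMSO as baseline.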

Read-out in assay [4]: Matrix Metallopeptidase 1 (MMP1), MMP1 (gene 4312)
As to the kind of experiment: BSK_BE3C_MMP1: BioMAP Diversity Plus: BE3C Assay for Matrix Metallopeptidase 1 (MMP1) Biomarker Activity (AID 2283024). The note with it: primary human bronchial epithelial cells; actives raise or lower the signal. The essentials: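 Primary human bronchial epithelial cells were dosed with test chemicals, and MMP1 levels were measured by ELISA 24 h later. Data were fitted bidirectionally against DMSO as the negative control and activity baseline.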

Read-out in assay [5]: Pselectin, SELP (gene 6403)
In words: BSK_4H_Pselectin: BioMAP Diversity Plus: 4H Assay for Pselectin Biomarker Activity (AID 2283026). The note with it: primary human endothelial cells (HUVEC); actives raise or lower the signal. The gist of the method:
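Primary human umbilical vein endothelial cells were exposed to test chemical for 24 h, then cell-surface P-selectin was quantified by ELISA. Activity was fitted bidirectionally against DMSO as negative control and baseline.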

A short description of assay [6]: BSK_4H_SRB: Viability Assessment in the BioMAP Diversity Plus: 4H Assay (AID 2283027).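 Also: cells exposed to compound for 24 h before staining.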 The note with it: primary human endothelial cells (HUVEC). The essentials: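 Absorbance at 560 nm of SRB-stained total protein served as the viability read-out in confluent primary human umbilical vein endothelium 24 h after chemical treatment. Curves were fitted bidirectionally against DMSO as negative control.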

Assay [7] in a line: BSK_BE3C_SRB: Viability Assessment in the BioMAP Diversity Plus: BE3C Assay (AID 2283028). The conditions noted are these: primary human bronchial epithelial cells. The gist of the method:
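Human primary bronchial epithelial cells were exposed to test chemicals for 24 h. Total protein in parallel cultures was then measured by staining with 0.1% sulforhodamine B after 10% TCA fixation, with absorbance read at 560 nm. Activity was fitted bidirectionally against DMSO.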

Read-out in assay [8]: Thrombomodulin, THBD (gene 7056)
In words: BSK_3C_Thrombomodulin: BioMAP Diversity Plus: 3C Assay for Thrombomodulin Biomarker Activity (AID 2283029). The conditions noted are these: primary human endothelial cells (HUVEC); actives raise or lower the signal. The gist of the method: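 Primary human umbilical vein endothelial cells (3C system) were exposed to chemical for 24 h, then thrombomodulin levels were measured by ELISA. Activity was fitted bidirectionally against the DMSO negative control as baseline.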

Read-out in assay [9]: Urokinase-type plasminogen activator receptor (uPAR), PLAUR (gene 5329)
As to the kind of experiment: BSK_4H_uPAR: BioMAP Diversity Plus: 4H Assay for Urokinase-type plasminogen activator receptor (uPAR) Biomarker Activity (AID 2283030). The conditions noted are these: primary human endothelial cells (HUVEC); actives raise or lower the signal. The essentials: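 Primary human umbilical vein endothelial cells were exposed to chemical for 24 h before cell-surface uPAR was quantified by ELISA. Activity was fitted bidirectionally against the DMSO negative control baseline.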

Read-out in assay [10]: Vascular endothelial growth factor receptor 2 (Homo sapiens) (UniProt P35968)
In words: BSK_4H_VEGFRII: BioMAP Diversity Plus: 4H Assay for Vascular endothelial growth factor receptor 2 (VEGFR2) Biomarker Activity (AID 2283031). The conditions noted are these: primary human endothelial cells (HUVEC); actives raise or lower the signal. The essentials: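 Primary human umbilical vein endothelial cells in the BioMAP 4H system were dosed with test chemical, and 24 h later VEGFRII was measured by ELISA. Activity was fitted bidirectionally against DMSO as negative control and baseline.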

Read-out in assay [11]: Human Leukocyte Antigen - DR isotype (HLADR), HLA-DRA (gene 3122)
As to the kind of experiment: BSK_BE3C_HLADR: BioMAP Diversity Plus: BE3C Assay for Human Leukocyte Antigen - DR isotype (HLADR) Biomarker Activity (AID 2283032). The conditions noted are these: primary human bronchial epithelial cells; actives raise or lower the signal. The essentials: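 Human primary bronchial epithelial cells in the BE3C system were exposed to chemicals for 24 h, after which HLA-DR levels were quantified by ELISA. Activity was fitted bidirectionally, gain or loss of signal, against DMSO as negative control and baseline.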

Read-out in assay [12]: Vascular cell adhesion molecule 1 (VCAM1), VCAM1 (gene 7412)
As to the kind of experiment: BSK_4H_VCAM1: BioMAP Diversity Plus: 4H Assay for Vascular cell adhesion molecule 1 (VCAM1) Biomarker Activity (AID 2283033).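 Also: cell-surface VCAM-1 protein measured by ELISA.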 The note with it: primary human endothelial cells (HUVEC); actives raise or lower the signal. The essentials: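 Primary human umbilical vein endothelial cells were exposed to chemicals for 24 h, after which VCAM-1 was quantified by ELISA. Responses were fitted bidirectionally against DMSO as negative control and activity baseline.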

Read-out in assay [13]: Interferon-gamma inducible Protein 10 (IP10), CXCL10 (gene 3627)
In words: BSK_BE3C_IP10: BioMAP Diversity Plus: BE3C Assay for Interferon-gamma inducible Protein 10 (IP10) Biomarker Activity (AID 2283034). The note with it: primary human bronchial epithelial cells; actives raise or lower the signal. The essentials: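 Human primary bronchial epithelial cells were exposed to chemicals for 24 hours, after which IP-10 levels were measured by ELISA. Data were fitted bidirectionally against DMSO, which served as the negative control and activity baseline.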

Read-out in assay [14]: Monokine induced gamma interferon (MIG), CXCL9 (gene 4283)
As to the kind of experiment: BSK_BE3C_MIG: BioMAP Diversity Plus: BE3C Assay for Monokine induced gamma interferon (MIG) Biomarker Activity (AID 2283035).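 Also: MIG protein measured by ELISA in BE3C cultures after 24 h of dosing.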 The note with it: primary human bronchial epithelial cells; actives raise or lower the signal. The gist of the method:
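MIG level was determined by ELISA after 24 h chemical treatment of primary human bronchial epithelial cells. Values were fitted bidirectionally with DMSO as the negative control and activity baseline.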

Read-out in assay [15]: Plasminogen activator inhibitor-1 (PAI1), SERPINE1 (gene 5054)
In words: BSK_BE3C_PAI1: BioMAP Diversity Plus: BE3C Assay for Plasminogen activator inhibitor-1 (PAI1) Biomarker Activity (AID 2283037). The note with it: primary human bronchial epithelial cells; actives raise or lower the signal. The essentials: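 Human primary bronchial epithelial cells were exposed to chemical for 24 h, then PAI-1 was quantified by ELISA. Activity was fitted bidirectionally relative to the DMSO negative control baseline.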

Read-out in assay [16]: urokinase plasminogen activator (uPA), PLAU (gene 5328)
In words: BSK_BE3C_uPA: BioMAP Diversity Plus: BE3C Assay for urokinase plasminogen activator (uPA) Biomarker Activity (AID 2283038).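 Also: uPA protein level quantified by ELISA in cell cultures; uPA read one day after compound addition.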 The note with it: primary human bronchial epithelial cells; actives raise or lower the signal. The gist of the method:
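Human primary bronchial epithelial cells were exposed to chemical for 24 h, then uPA levels were measured by ELISA. Responses were fitted bidirectionally against DMSO as negative control and baseline. Parallel SRB staining of total protein gauged overt cytotoxicity.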

Read-out in assay [17]: Urokinase-type plasminogen activator receptor (uPAR), PLAUR (gene 5329)
In words: BSK_BE3C_uPAR: BioMAP Diversity Plus: BE3C Assay for Urokinase-type plasminogen activator receptor (uPAR) Biomarker Activity (AID 2283039).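 Also: cells exposed to compound for one day before measurement.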 The conditions noted are these: primary human bronchial epithelial cells; actives raise or lower the signal. The essentials: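 Primary human bronchial epithelial cells were dosed with chemical and harvested 24 h later; uPAR was quantified by ELISA. Activity was fitted bidirectionally against DMSO as negative control and baseline.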

Assay [18] has as its target human Vitamin D Receptor (VDR), VDR (gene 7421) (UniProt P11473). As to the kind of experiment: ATG_VDR_TRANS: Attagene TRANS-FACTORIAL HepG2 Assay for human Vitamin D Receptor (VDR) (AID 2283022; active = hit-call score of the fitted dose curve at least 0.9, where 1 is the maximum). The gist of the method:
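HepG2 cells were transiently transfected with multiple GAL4-UAS reporter units, so signal reflects exogenous chimeric receptor-Gal4 activity. After 24 h compound exposure, reporter mRNA was measured by RT-PCR, fluorescent labelling and capillary electrophoresis, fitted for gain of signal versus DMSO.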

The structures appear in SMILES notation. Several values for one entry are separate records, joined by “and”; a condition that tells them apart may be missing. Equal entries are not always repeated. Records with an inconclusive call do not appear. Some structures have more than one record in an assay (separate samples or runs), and their calls can disagree. Activity calls are given as the source filed them. The calls were made as follows, unless noted: active = hit-call score of the fitted dose curve at least 0.9, where 1 is the maximum; inactive = score below 0.9.

human Vitamin D Receptor (VDR), VDR (gene 7421), sequence (P11473 whole entry, looked up, the tested form may be a part): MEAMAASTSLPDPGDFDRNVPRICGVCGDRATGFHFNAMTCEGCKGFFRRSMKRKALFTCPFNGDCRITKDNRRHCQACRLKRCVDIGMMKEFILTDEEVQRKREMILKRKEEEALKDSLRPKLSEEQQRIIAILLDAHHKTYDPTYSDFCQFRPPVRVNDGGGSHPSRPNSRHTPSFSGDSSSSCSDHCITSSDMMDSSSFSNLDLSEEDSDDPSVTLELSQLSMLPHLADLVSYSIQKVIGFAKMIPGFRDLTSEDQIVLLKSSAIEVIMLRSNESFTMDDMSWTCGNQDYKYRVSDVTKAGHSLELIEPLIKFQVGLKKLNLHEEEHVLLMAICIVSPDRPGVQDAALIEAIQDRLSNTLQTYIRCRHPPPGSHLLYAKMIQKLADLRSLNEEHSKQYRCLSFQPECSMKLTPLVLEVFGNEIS

A word on the AC50: it is the concentration giving half of the maximal activity seen. Consider `O=S(=O)(O)CCC(F)(F)C(F)(F)C(F)(F)C(F)(F)C(F)(F)C(F)(F)C(F)(F)C(F)(F)F`, for which the result in assay [1], in assay [2], in assay [3], in assay [5], in assay [6] and in [7] was inactive. The result in [8], in assay [9], in assay [10], in [12], in [14] and in [15] was inactive. For the same compound, the result in assay [16] and in [17] was inactive. Besides, the AC50 in [3] is 25.6 µM (active); in assay [4] it was 11.1 µM (active) and 15.4 µM (active); in [11], 20.4 µM (active) and 25.3 µM (active); in assay [13] it was 16.8 µM (active) and 24.1 µM (active); in assay [15], 8.09 µM (active).

`NCC(F)(F)C(F)(F)C(F)(F)C(F)(F)C(F)(F)C(F)(F)F`: the result in [1], in assay [2], in assay [18], in assay [3], in assay [4] and in [5] was inactive. Moreover, the outcome in assay [6], in assay [7], in [8], in [9], in assay [10] and in [11] was inactive. Besides, the outcome in assay [12], in assay [13], in assay [14], in [15], in [16] and in assay [17] was inactive.

On to `C=CC(=O)OCC(F)(F)C(F)(F)C(F)(F)C(F)(F)C(F)(F)C(F)(F)C(F)(F)C(F)F`, for which the result in [1], in assay [2], in [18], in assay [3], in assay [4] and in assay [5] was inactive. Moreover, the outcome in assay [6], in [7], in assay [9], in [10], in assay [11] and in assay [12] was inactive. The result in [13], in [14], in assay [15], in assay [16] and in [17] was inactive. Further, the AC50 in assay [8] was 5.95 µM (active) and 19.2 µM (active).

On to `OCCCCC(F)(F)C(F)(F)C(F)(F)C(F)(F)F`, for which the outcome in assay [1], in assay [2], in assay [18], in [3], in [4] and in [5] was inactive. Also, the outcome in assay [6], in [7], in assay [8], in [9], in [10] and in assay [11] was inactive. Further, the outcome in [12], in assay [13], in assay [14], in assay [15], in [16] and in [17] was inactive.

Consider `CN(N=O)C(=O)N[C@@H]1[C@@H](O)[C@H](O)[C@@H](CO)O[C@@H]1O`, for which the result in assay [18] was inactive.

On to `CCCCCCCCn1sc(Cl)c(Cl)c1=O`, for which the compound was called inactive in assay [18].

Turning to `CCCCCCCCCCCCCC[P+](CCCC)(CCCC)CCCC`, in assay [18], the compound was classed as inactive.

Regarding `F[Si-2](F)(F)(F)(F)F`, the compound was called inactive in [18].

For `Brc1ccccn1`, the outcome in [18] was inactive.

For `Nc1c(Br)cc([N+](=O)[O-])cc1Br`, the compound was classed as inactive in [18].

`CC(C)Nc1ccc(NC(C)C)c2c1C(=O)c1ccccc1C2=O`: the outcome in assay [18] was inactive.

Consider `CCOC(OCC)OCC`, for which the call in [18] was inactive.

Take `CCCCCCCCCc1ccc(OCCO)cc1`: in assay [18], the compound was called inactive.

For `CC(C)=CCCC(C)O` (centres undefined), the outcome in [18] was inactive.

Regarding `CC1=CCC(=O)O1`, the compound was classed as inactive in assay [18].

The values above are taken from PubChem BioAssay (EPA / NIEHS).
